Screens (PubChem)
Sampled rows, rich in hits. Any-hit rate of the full collection: about 9.9%.
IL-1B inflam inh – inhibitors of inflammasome signaling (IL-1 beta secretion). THP-1 LPS/ATP IL-1B secretion, AlphaLISA, 16 h; active compounds read low. activity change, % at 57.5 µM. 4.7% of 360,000 active; in the data active = activity change below about -50%; inconclusive = mostly about -30% to -49%
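THP-1 cells pretreated 1 hr with compounds (up to 57.5 uM final), then stimulated with LPS (250 ng/mL final) plus ATP (1.25 mM final); secreted IL-1B measured by AlphaLISA after 16 hr, decreased signal indicating inhibition.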
MCF10A rereplic – inducers of DNA re-replication in MCF 10A breast cells; MCF 10A DNA re-replication, Hoechst nuclear intensity, 48 h; Potency, µM (highest dose often 46.1 µM), usual class: activators; 2.9% of 350,000 active; note: nearly all actives have a fitted effect of over 50% in size
KB-V1 cytotox – kills drug-selected multidrug resistant KB-V1 cells; KB-V1 MDR cells viability, CellTiter-Glo, 72 h; Potency, µM (top dose mostly 46.1 µM), most hits filed as cytotoxic; 3.4% of 400,000 active; note: nearly all actives have a fitted effect of over 60% in size
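KB-V1 cells (P-gp-expressing MDR subline of KB-3-1) in phenol-red-free DMEM with 10% FBS were exposed to library compounds over a concentration series for 72 h at 37 degrees C. Viability read by CellTiter-Glo luminescence; concentration-effect curves fitted after normalization.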
KB-3-1 cytotox – KB-3-1 parental cell cytotoxicity; KB-3-1 viability, CellTiter-Glo ATP luminescence, 72 h; Potency, µM (titrated, usually from 46.1 µM), hits mostly cytotoxic; 1.4% of 400,000 active; AID 1347075; note: nearly all actives have a fitted effect of over 60% in size
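Parental KB-3-1 adenocarcinoma cells in phenol-red-free DMEM with 10% FBS were pin-treated with compounds at several concentrations, incubated 72 h at 37 °C, and viability read by CellTiter-Glo luminescence; concentration-effect curves were fitted after normalization.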
SW480 rerep – induces DNA re-replication in SW480 colon adenocarcinoma cells; AID 624297; 1.8% of 340,000 active; SW480 DNA re-replication, Hoechst DNA content imaging, 48 h; Potency, µM (highest dose often 46.1 µM), most hits filed as activators; note: nearly all actives have a fitted effect of over 55% in size
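Treated cells incubate 48 hr (37 C, 5% CO2), are stained 40 min with Hoechst, and nuclear fluorescence is enumerated; a rise in nuclei with high DNA signal marks re-replication.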
A number is an active result. Unless noted, calls come from the whole dose curve; as a rule, active = well fitted curve in the direction sought with a large enough effect; inconclusive = small, poorly fitted or top-dose-only effect, or another doubt; inactive = no such curve, though single readings can be large; an effect the other way counts as inactive or inconclusive.

How did CN(N=Nc1nc[nH]c1C(=O)NN)C1CCCCC1 do in these assays?
IL-1B inflam inh: inactive; MCF10A rereplic: inactive; KB-V1 cytotox: inactive; KB-3-1 cytotox: inactive; SW480 rerep: inactive

Results for COc1ccc(/C=C2\CC/C(=C\c3ccc(OC)c(OC)c3)C2=O)cc1OC ?
IL-1B inflam inh: inactive; MCF10A rereplic: inconclusive; KB-V1 cytotox: inconclusive; KB-3-1 cytotox: 18µM; SW480 rerep: inconclusive

How did CCN(C(=O)CSc1nc2nc(C)cc(C)n2n1)c1cccc(C)c1 do in these assays?
IL-1B inflam inh: inactive; MCF10A rereplic: inactive; KB-V1 cytotox: 23µM; KB-3-1 cytotox: inactive; SW480 rerep: inactive

How did O=C(NCCc1c[nH]c2ccccc12)c1ccc2c(c1)OCO2 do in these assays?
IL-1B inflam inh: inactive; MCF10A rereplic: inactive; KB-V1 cytotox: inactive; KB-3-1 cytotox: inactive; SW480 rerep: inactive

Results for CN(CC(=O)Nc1cccc(F)c1)CC(=O)Nc1cccc(S(=O)(=O)N2CCCCCC2)c1 ?
IL-1B inflam inh: inconclusive; MCF10A rereplic: inactive; KB-V1 cytotox: 18µM; KB-3-1 cytotox: inconclusive; SW480 rerep: inactive

How did CN(C)S(=O)(=O)c1ccc(NC(=O)Cn2nc(-c3ccc4c(c3)OCCO4)ccc2=O)cc1 do in these assays?
IL-1B inflam inh: inactive; MCF10A rereplic: inactive; KB-V1 cytotox: inconclusive; KB-3-1 cytotox: inconclusive; SW480 rerep: 18.4µM

Results for COc1cc(CN2CC(=O)N(c3ccc(C)c(C)c3)C2=S)cc(OC)c1OC ?
IL-1B inflam inh: inactive; MCF10A rereplic: inactive; KB-V1 cytotox: 16µM; KB-3-1 cytotox: inconclusive; SW480 rerep: inconclusive

How did CC(C)Oc1ccc(S(=O)(=O)N2CCOCC2)cc1NC(=O)c1ccc(Cl)c(S(=O)(=O)N2CCOCC2)c1 do in these assays?
IL-1B inflam inh: inconclusive; KB-V1 cytotox: inactive; KB-3-1 cytotox: inactive

What do the screens show for `COc1cc(C(=O)N2CCN(c3ccccc3OC)CC2)c([N+](=O)[O-])cc1OC`?
IL-1B inflam inh: inactive; MCF10A rereplic: inactive; KB-V1 cytotox: inconclusive; KB-3-1 cytotox: inconclusive; SW480 rerep: inconclusive

How did Cc1cc(N(CCO)CCO)ccc1C(c1ccc(N(CCO)CCO)cc1C)c1ccccc1Cl do in these assays?
IL-1B inflam inh: -68; MCF10A rereplic: inconclusive; KB-V1 cytotox: inactive; KB-3-1 cytotox: inconclusive; SW480 rerep: inactive

Results for N#Cc1c(-c2ccccc2)ccn(Cc2ccccc2Cl)c1=O ?
IL-1B inflam inh: inactive; MCF10A rereplic: inconclusive; KB-V1 cytotox: inactive; KB-3-1 cytotox: inactive; SW480 rerep: inactive

How did O=C(/C=C/c1ccc(Cl)cc1Cl)Nc1ccc(CN2CCOCC2)cc1 do in these assays?
IL-1B inflam inh: inactive; MCF10A rereplic: 8.2µM; KB-V1 cytotox: inactive; KB-3-1 cytotox: inconclusive; SW480 rerep: inconclusive

Results for COc1ccc(OCC(O)Cn2cnc(-c3ccc(Br)cc3)c2)cc1 (stereo not drawn) ?
IL-1B inflam inh: inactive; MCF10A rereplic: inactive; KB-V1 cytotox: inactive; KB-3-1 cytotox: inactive; SW480 rerep: inactive

How did CCCC1OC2C[C@@H]3[C@H]4CCC5=CC(=O)C=C[C@]5(C)[C@H]4C(O)C[C@]3(C)[C@]2(C(=O)CO)O1 (stereo partly drawn) do in these assays?
KB-V1 cytotox: inactive; KB-3-1 cytotox: inactive

What do the screens show for `CN(Cc1cccnc1)C(=O)Cc1ccc(NS(=O)(=O)c2cccc(C(F)(F)F)c2)cc1`?
IL-1B inflam inh: inactive; MCF10A rereplic: inconclusive; KB-V1 cytotox: inactive; KB-3-1 cytotox: inactive; SW480 rerep: inactive

How did Cc1ccc(C2N(c3ccccc3)C(=O)N3CCCN23)cc1 (stereo not drawn) do in these assays?
IL-1B inflam inh: inactive; MCF10A rereplic: inactive; KB-V1 cytotox: inactive; KB-3-1 cytotox: inactive; SW480 rerep: 0.52µM

How did Nc1c(NC2CCCCC2)c2ccccc2oc1=O do in these assays?
IL-1B inflam inh: inactive; MCF10A rereplic: inactive; KB-V1 cytotox: 16.4µM; KB-3-1 cytotox: inactive; SW480 rerep: inactive

Results for COc1ccc2cc1Oc1cc3c(cc1OC)CC[N+](C)(C)C3Cc1ccc(cc1)Oc1c(OC)c(OC)cc3c1C(C2)[N+](C)(C)CC3 (stereo not drawn) ?
MCF10A rereplic: inactive; SW480 rerep: inactive

How did Cc1ncc(CN2CCCC(C(=O)Nc3ccc(-c4cccc(F)c4)cc3)C2)n1C (stereo not drawn) do in these assays?
IL-1B inflam inh: inconclusive; MCF10A rereplic: 23µM; KB-V1 cytotox: inconclusive; KB-3-1 cytotox: inconclusive; SW480 rerep: inconclusive

What do the screens show for `CO/N=C/c1cccn1-c1nccc(N(C)C)c1C#N`?
IL-1B inflam inh: inactive; MCF10A rereplic: inactive; KB-V1 cytotox: inactive; KB-3-1 cytotox: inactive; SW480 rerep: inactive

How did COc1ccc(C(=O)Nc2cc([N+](=O)[O-])ccc2N2CCCC2)cc1 do in these assays?
IL-1B inflam inh: inactive; MCF10A rereplic: inactive; KB-V1 cytotox: inconclusive; KB-3-1 cytotox: inactive; SW480 rerep: inactive

What do the screens show for `CCOC(=O)c1c(C)oc2ccc(OC(=O)COc3c(F)c(F)c(F)c(F)c3F)cc12`?
IL-1B inflam inh: inactive; MCF10A rereplic: inactive; KB-V1 cytotox: inactive; KB-3-1 cytotox: inactive; SW480 rerep: inconclusive

Results for Cn1c(=O)c2[nH]c(CSCc3ccccc3)nc2n(C)c1=O ?
IL-1B inflam inh: inactive; MCF10A rereplic: inactive; KB-V1 cytotox: inactive; KB-3-1 cytotox: inactive; SW480 rerep: inactive

How did Brc1ccc(-c2cc3c(N4CCN(c5ccccc5)CC4)nccn3n2)cc1 do in these assays?
KB-V1 cytotox: inactive; KB-3-1 cytotox: inactive

How did CC1=NN(c2nc(-c3ccc(C)cc3)cs2)C(=O)C1N=Nc1ccccc1O (stereo not drawn) do in these assays?
IL-1B inflam inh: inactive; MCF10A rereplic: inconclusive; KB-V1 cytotox: inactive; KB-3-1 cytotox: inactive; SW480 rerep: 0.731µM

What do the screens show for `CN(C)c1oc(-c2ccc(OCc3ccccc3)cc2)nc1C#N`?
IL-1B inflam inh: inactive; MCF10A rereplic: inconclusive; KB-V1 cytotox: 21µM; KB-3-1 cytotox: inactive; SW480 rerep: inactive

Results for C[C@H](CO)N1C[C@H](C)[C@@H](CN(C)S(=O)(=O)c2ccccc2F)Oc2ncc(Br)cc2C1=O ?
IL-1B inflam inh: inactive; KB-V1 cytotox: inactive; KB-3-1 cytotox: inactive

How did C[C@]12C=CC(=O)C=C1CC[C@@H]1[C@@H]2[C@@H](O)C[C@@]2(C)[C@H]1CC[C@]2(O)C(=O)CO do in these assays?
IL-1B inflam inh: -54.8; MCF10A rereplic: inactive; KB-V1 cytotox: inactive; KB-3-1 cytotox: inactive; SW480 rerep: inactive

How did CCCCC12CN3CC(C)(CN(C1)C31C(=O)N(C)c3ccc(C)cc31)C2=O (stereo not drawn) do in these assays?
IL-1B inflam inh: inactive; MCF10A rereplic: inactive; KB-V1 cytotox: 9.2µM; KB-3-1 cytotox: inactive; SW480 rerep: inactive

What do the screens show for `COc1ccc(C(OC(=O)c2c(C)noc2C)C(=O)NC2CCCC2)cc1` (stereo not drawn)?
IL-1B inflam inh: inactive; MCF10A rereplic: inactive; KB-V1 cytotox: 5.17µM; KB-3-1 cytotox: inactive; SW480 rerep: inactive
